Test results as given in PubChem BioAssay AID1159580 (chemical genetic matrix, 2015).
Values joined by “and” are separate entries in the source; they are usually repeats but may differ in a detail not shown here. Equal entries are not always repeated. The whole screen tested about 5,500 compounds, of which about 2,000 (36%) were called active. Roughly 18% stayed inconclusive and do not appear here. No stated cut-off is given here; in the data, active means normalized growth mostly below about 0.91 (no sharp cut-off); inconclusive means no clear call, values can overlap the other calls; inactive means mostly above about 0.92. This is one part of the list.

Experiment: chemical genetic growth profiling, strain panel (AID 1159580);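 further: tested at 20 µM; growth read once vehicle control cultures reached saturation at 30 °C; 1 = growth at the plate median or of vehicle wells; lower values mean less growth of the strain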
Conditions: S. cerevisiae deletion strains, growth OD

Measured: normalized growth

CCn1cc(C(=O)O)c(=O)c2cc(F)c(N3CCNCC3)nc21
inactive: locus YAL013W, strain DEP1, hits give low values 1.01 | locus YAL021C, strain ccr4, hits give low values 0.939 | locus YAL026C, strain drs2, hits give low values 0.985 | locus YAL030W, strain snc1, hits give low values 0.982 | locus YBL061C, strain skt5, hits give low values 0.991 | locus YBR009C, strain hhf1, hits give low values 0.992 | locus YBR021W, strain FUR4, hits give low values 1.01 | locus YBR023C, strain chs3, hits give low values 0.983 | locus YBR171W, strain sec66, hits give low values 0.984 | locus YBR229C, strain ROT2, hits give low values 1.01 | locus YBR231C, strain swc5, hits give low values 0.998 | locus YBR279W, strain paf1, hits give low values 0.982 | locus YCL011C, strain gbp2, hits give low values 0.987 | locus YCL016C, strain dcc1, hits give low values 0.986 | locus YCL029C, strain bik1, hits give low values 1 | locus YCL061C, strain MRC1, hits give low values 0.987 | locus YCL069W, strain vba3, hits give low values 0.97 | locus YCR088W, strain abp1, hits give low values 0.982 | locus YDL005C, strain med2, hits give low values 0.978 | locus YDL035C, strain GPR1, hits give low values 1.02 | locus YDL040C, strain nat1, hits give low values 0.983 | locus YDL074C, strain BRE1, hits give low values 1 | locus YDL101C, strain DUN1, hits give low values 1.01 | locus YDL134C, strain PPH21, hits give low values 1.03 | locus YDL185W, strain tfp1, hits give low values 1.03 | locus YDL192W, strain arf1, hits give low values 1.02 | locus YDR001C, strain nth1, hits give low values 0.978 | locus YDR069C, strain doa4, hits give low values 0.982 | locus YDR101C, strain arx1, hits give low values 1 | locus YDR137W, strain rgp1, hits give low values 0.939 | locus YDR159W, strain sac3, hits give low values 0.962 | locus YDR162C, strain NBP2, hits give low values 1.02 | locus YDR195W, strain ref2 0.97 | locus YDR297W, strain sur2, hits give low values 0.971 | locus YDR318W, strain mcm21, hits give low values 1.02 | locus YDR334W, strain swr1, hits give low values 0.974 | locus YDR335W, strain msn5, hits give low values 0.979 | locus YDR388W, hits give low values 1.01 | locus YDR392W, strain spt3, hits give low values 0.946 | locus YDR502C, strain sam2, hits give low values 1.01 | locus YEL003W, strain gim4, hits give low values 0.985 | locus YEL037C, strain rad23, hits give low values 0.975 | locus YEL061C, strain CIN8 (second series), hits give low values 0.979 | locus YEL061C, strain CIN8, hits give low values 1.01 | locus YER015W, strain faa2, hits give low values 0.982 | locus YER016W, strain bim1, hits give low values 0.984 | locus YER110C, hits give low values 1.02 | locus YER111C, strain swi4, hits give low values 0.985 | locus YER155C, strain BEM2 (second series), hits give low values 0.956 | locus YER155C, strain BEM2, hits give low values 1.01 | locus YER167W, strain BCK2, hits give low values 1.03 | locus YFR010W, strain ubp6, hits give low values 0.984 | locus YGL078C, strain dbp3, hits give low values 1.01 | locus YGL086W, strain mad1, hits give low values 1.01 | locus YGL167C, strain pmr1, hits give low values 0.976 | locus YGL173C, strain kem1, hits give low values 0.98 | locus YGL227W, strain vid30, hits give low values 0.987 | locus YGL240W, strain doc1, hits give low values 0.975 | locus YGL248W, strain PDE1, hits give low values 1.01 | locus YGL253W, strain hxk2, hits give low values 0.994 | locus YGR135W, strain pre9, hits give low values 1.03 | locus YGR252W, strain gcn5, hits give low values 1.01 | locus YHR013C, strain ard1, hits give low values 0.966 | locus YHR027C, strain rpn1, hits give low values 0.994 | locus YHR030C, strain SLT2, hits give low values 1.01 | locus YHR079C, strain IRE1 (second series), hits give low values 1.01 | locus YHR079C, strain IRE1, hits give low values 1.03 | locus YHR094C, strain hxt1, hits give low values 1.02 | locus YHR129C, strain ARP1, hits give low values 1.01 | locus YHR142W, strain chs7, hits give low values 0.984 | locus YHR200W, strain rpn10, hits give low values 1.01 | locus YIL066C, strain RNR3, hits give low values 1.02 | locus YIL073C, strain SPO22, hits give low values 1.08 | locus YIL125W, strain kgd1, hits give low values 1.01 | locus YIR030C, strain dcg1, hits give low values 1.01 | locus YJL092W, strain hpr5, hits give low values 0.991 | locus YJL095W, strain BCK1 (second series), hits give low values 0.985 | locus YJL095W, strain BCK1, hits give low values 1 and 1.04 | locus YJL115W, strain asf1, hits give low values 0.963 | locus YJL129C, strain trk1, hits give low values 0.943 | locus YJL134W, strain LCB3, hits give low values 1 | locus YJL154C, strain vps35, hits give low values 0.961 | locus YJL164C, strain tpk1, hits give low values 0.992 | locus YJL166W, strain qcr8, hits give low values 0.981 | locus YJL168C, strain set2, hits give low values 1.01 | locus YJL187C, strain SWE1 (second series), hits give low values 1 | locus YJL187C, strain SWE1, hits give low values 0.981 | locus YJR043C, strain POL32, hits give low values 0.992
